# In PubChem BioAssay (Tox21):
# Results filed as inconclusive are left out. A call without a number means that no potency is given here. More than one record can exist for a structure, and the calls need not agree. The source made the active and inactive calls. Calls follow the shape of the full dose curve.
# How the values were obtained:
# [1] = molecular target: Acetylcholinesterase (Homo sapiens) (UniProt P22303); assay: Acetylcholinesterase (AChE) small molecule antagonists: colormetric cell-based qHTS assay (AID 1347395); also: nearly all actives have a fitted effect of over 30% in size; also: potency is read from the fitted curve at half-maximal effect
# Summary of the method: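 Homogeneous whole-cell format. SH-SY5Y cells seeded overnight, dosed with compound (30 min, 37 C, 5% CO2), then given DTNB/acetylthiocholine cocktail for 90 min at 37 C; colorimetric signal.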
# [2] = molecular target: Acetylcholinesterase (Homo sapiens) (UniProt P22303); assay: Acetylcholinesterase (AChE) small molecule antagonists: enzyme-based qHTS assay (AID 1347397); settings: Potency: AChE enzyme activity inhibition; outcome: AChE enzyme activity inhibition; also: nearly all actives have a fitted effect of over 55% in size; also: potency is read from the fitted curve at half-maximal effect
# Summary of the method: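 Compound or DMSO vehicle was pin-transferred onto recombinant human AChE (50 mU/mL as dispensed) and left 30 min at room temperature. Acetylthiocholine with DTNB then started the reaction, read colorimetrically 10 min later.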
# [3] = molecular target: Acetylcholinesterase (Homo sapiens) (UniProt P22303); assay: Acetylcholinesterase (AChE) small molecule antagonists: fluorescence cell-based qHTS assay (AID 1347398); settings: Potency: AChE activity; outcome: AChE activity; also: nearly all actives have a fitted effect of over 50% in size; also: potency is read from the fitted curve at half-maximal effect
# Summary of the method: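 Using neuroblastoma SH-SY5Y cells as the enzyme source, test chemicals are preincubated 30 min at 37 C; AChE-driven acetylthiocholine cleavage is then quantified by thiocholine-dependent Thiolite Green fluorescence after 40 min at room temperature.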
# [4] = molecular target: Acetylcholinesterase (Homo sapiens) (UniProt P22303); assay: Acetylcholinesterase (AChE) small molecule antagonists: enzyme-based qHTS assay with human liver microsomes (AID 1347399); settings: Potency: qHTS inhibition; outcome: qHTS inhibition; also: nearly all actives have a fitted effect of over 60% in size
# Summary of the method: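 Recombinant human AChE (50 mU/mL in the enzyme mix) and human liver microsomes (0.25 mg/mL final) were preincubated with compound and NADPH (0.25 mg/mL final) for 30 min at 37 C. Acetylthiocholine/DTNB was then added; thiocholine was read colorimetrically after 10 min at room temperature.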
# Acetylcholinesterase (Homo sapiens), sequence (P22303 whole entry, looked up): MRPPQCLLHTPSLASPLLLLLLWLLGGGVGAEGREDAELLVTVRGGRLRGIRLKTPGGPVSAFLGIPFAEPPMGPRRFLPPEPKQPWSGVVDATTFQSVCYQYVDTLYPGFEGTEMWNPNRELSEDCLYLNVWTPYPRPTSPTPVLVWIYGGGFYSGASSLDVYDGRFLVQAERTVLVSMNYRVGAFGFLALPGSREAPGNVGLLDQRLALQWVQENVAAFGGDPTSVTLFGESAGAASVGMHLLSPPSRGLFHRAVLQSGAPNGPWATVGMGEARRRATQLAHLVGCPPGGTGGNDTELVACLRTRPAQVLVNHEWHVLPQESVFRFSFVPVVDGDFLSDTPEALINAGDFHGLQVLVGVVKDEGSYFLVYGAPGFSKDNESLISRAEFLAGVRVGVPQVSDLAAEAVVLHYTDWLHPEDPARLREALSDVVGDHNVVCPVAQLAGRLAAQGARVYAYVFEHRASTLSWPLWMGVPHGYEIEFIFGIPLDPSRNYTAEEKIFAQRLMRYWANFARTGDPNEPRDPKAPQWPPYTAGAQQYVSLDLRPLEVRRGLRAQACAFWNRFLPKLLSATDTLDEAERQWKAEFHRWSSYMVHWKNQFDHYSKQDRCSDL
smiles,measurement,setting,value
OCC(O)CS (stereo not given),Potency,[1],inactive
same,Potency,[2],inactive
same,Potency,[3],inactive
same,Potency,[4],inactive
CCCCCCC1CCCC(=O)O1 (stereo not given),Potency,[1],inactive
same,Potency,[2],inactive
same,Potency,[3],inactive
same,Potency,[4],inactive
CCC(=O)/C=C/C1C(C)=CCCC1(C)C (stereo not given),Potency,[1],inactive
same,Potency,[2],inactive
same,Potency,[3],inactive
same,Potency,[4],inactive
CC1(C)C(O)C(C)(C)C1O (stereo not given),Potency,[1],inactive
same,Potency,[2],inactive
same,Potency,[3],inactive
same,Potency,[4],inactive
CN1CCN(c2c(F)cc3c(=O)c(C(=O)O)cn(CCF)c3c2F)CC1,Potency,[1],inactive
same,Potency,[2],inactive
same,Potency,[3],inactive
same,Potency,[4],inactive
CSCCC=O,Potency,[1],inactive
same,Potency,[2],inactive
same,Potency,[3],inactive
same,Potency,[4],inactive
O=C(O)CCCCCCCCCC(=O)O,Potency,[1],inactive
same,Potency,[2],inactive
same,Potency,[3],inactive
same,Potency,[4],inactive
COC(=O)c1ccccc1C,Potency,[1],inactive
same,Potency,[2],inactive
same,Potency,[3],inactive
same,Potency,[4],inactive
CCCCCC/C=C/C=O,Potency,[1],inactive
same,Potency,[2],inactive
same,Potency,[3],inactive
same,Potency,[4],inactive
COc1cc(/C=C/C(=O)O[C@H]2CC[C@]34C[C@]35CC[C@]3(C)[C@@H]([C@H](C)CCC=C(C)C)CC[C@@]3(C)[C@@H]5CC[C@H]4C2(C)C)ccc1O,Potency,[1],inactive
same,Potency,[2],inactive
same,Potency,[3],inactive
same,Potency,[4],inactive
CN(C)CCOC(C)(c1ccccc1)c1ccccn1 (stereo not given),Potency,[1],inactive
same,Potency,[2],inactive
same,Potency,[3],inactive
same,Potency,[4],inactive
Cc1cn([C@@H]2O[C@H](CO)[C@@H](O)[C@@H]2F)c(=O)[nH]c1=O,Potency,[1],inactive
same,Potency,[2],inactive
same,Potency,[3],inactive
same,Potency,[4],inactive
CCCCCCCCCCOC(C)=O,Potency,[1],inactive
same,Potency,[2],inactive
same,Potency,[3],inactive
same,Potency,[4],inactive
C=CC(=O)OCC(Br)CBr (stereo not given),Potency,[1],inactive
same,Potency,[2],inactive
same,Potency,[3],inactive
same,Potency,[4],inactive
CCCC(=O)O[C@]1(C(=O)CC)CC[C@H]2[C@@H]3CCC4=CC(=O)CC[C@]4(C)[C@H]3[C@@H](O)C[C@@]21C,Potency,[1],inactive
same,Potency,[2],inactive
same,Potency,[3],inactive
same,Potency,[4],inactive
Cc1ncsc1CCO,Potency,[1],inactive
same,Potency,[2],inactive
same,Potency,[3],inactive
same,Potency,[4],inactive
C[N+](C)(C)CC(O)CCl (stereo not given),Potency,[1],inactive
same,Potency,[2],inactive
same,Potency,[3],inactive
same,Potency,[4],inactive
C=COC(=O)C(C)(CC)CCC(C)C (stereo not given),Potency,[1],inactive
same,Potency,[2],inactive
same,Potency,[3],inactive
same,Potency,[4],inactive
COCCc1ccc(OCC2CO2)cc1 (stereo not given),Potency,[1],inactive
same,Potency,[2],inactive
same,Potency,[3],inactive
same,Potency,[4],inactive
CCC(C)C=O (stereo not given),Potency,[1],inactive
same,Potency,[2],inactive
same,Potency,[3],inactive
same,Potency,[4],inactive
C[C@]12CC[C@@H]3c4ccc(O)cc4CC[C@H]3[C@@H]1CC[C@@H]2OC(=O)CCC1CCCC1,Potency,[1],inactive
same,Potency,[2],inactive
same,Potency,[3],inactive
same,Potency,[4],inactive
CCc1cccc(CC)c1N(COC)C(=O)CS(=O)(=O)O,Potency,[1],inactive
same,Potency,[2],inactive
same,Potency,[3],inactive
same,Potency,[4],inactive
COC(=O)[C@@H]1CC2=CC(=O)CC[C@]2(C)[C@@]23O[C@@H]2C[C@@]2(C)[C@@H](CC[C@@]24CCC(=O)O4)[C@H]13,Potency,[1],inactive
same,Potency,[2],inactive
same,Potency,[3],inactive
same,Potency,[4],inactive
CCCC(CC)c1ccccc1 (stereo not given),Potency,[1],inactive
same,Potency,[2],inactive
same,Potency,[3],inactive
same,Potency,[4],inactive
O=C(CCCN1CCC(O)(c2ccc(Br)cc2)CC1)c1ccc(F)cc1,Potency,[1],inactive
same,Potency,[2],inactive
same,Potency,[3],inactive
same,Potency,[4],inactive
CCCOC(=O)c1ccccc1,Potency,[1],inactive
same,Potency,[2],inactive
same,Potency,[3],inactive
same,Potency,[4],inactive
O=C(Nc1ccccc1SSc1ccccc1NC(=O)c1ccccc1)c1ccccc1,Potency,[1],inactive
same,Potency,[2],inactive
same,Potency,[3],inactive
same,Potency,[4],inactive
CCOC(=O)c1cccc(N)c1,outcome,[1],inactive
same,outcome,[2],inactive
same,outcome,[3],inactive
same,outcome,[4],inactive
C[N+]1(CC2COC(c3ccccc3)(c3ccccc3)O2)CCCCC1 (stereo not given),"activity, negative = inhibition",[1],-0.268% [at 23.6 µM] (inactive)
same,"activity change, negative = inhibition",[2],0.437% [at 23.6 µM] (inactive)
same,"activity change, negative = inhibition",[3],-6.49% [at 23.8 µM] (inactive)
same,"activity change, negative = inhibition",[4],4.03% [at 23.6 µM] (inactive)
CC[C@H](C)C(=O)O[C@H]1C[C@H](O)C=C2C=C[C@H](C)[C@H](CC[C@@H](O)C[C@@H](O)CC(=O)O)[C@H]21,Potency,[1],inactive
same,Potency,[2],inactive
same,Potency,[3],inactive
same,Potency,[4],inactive
O=[N+]([O-])c1ccc2c(c1)Cc1ccccc1-2,Potency,[1],inactive
same,Potency,[2],inactive
same,Potency,[3],39.9 µM (active) and inactive
same,Potency,[4],inactive
CCCCCCn1c(=O)c2c(ncn2C)n(C)c1=O,Potency,[1],inactive
same,Potency,[2],inactive
same,Potency,[3],inactive
same,Potency,[4],inactive
O=C1c2cccc3c2[C@H](CCC3)CN1[C@@H]1CN2CCC1CC2,Potency,[1],inactive
same,Potency,[2],inactive
same,Potency,[3],inactive
same,Potency,[4],inactive
O=C(/C=C/C=C/c1ccc2c(c1)OCO2)N1CCCCC1,Potency,[1],inactive
same,Potency,[2],inactive
same,Potency,[3],inactive
same,Potency,[4],inactive
COc1cc(-c2ccc(=O)[nH]n2)ccc1OC(F)F,Potency,[1],inactive
same,Potency,[2],inactive
same,Potency,[3],inactive
same,Potency,[4],inactive
COCCOC(=O)CC#N,Potency,[1],inactive
same,Potency,[2],inactive
same,Potency,[3],inactive
same,Potency,[4],inactive
CCN(CC)S(=O)(=O)c1ccc(C(=O)O)cc1,Potency,[1],inactive
same,Potency,[2],inactive
same,Potency,[3],inactive
same,Potency,[4],inactive
CCCCCCCCCCCCOCCO,Potency,[1],inactive
same,Potency,[2],inactive
same,Potency,[3],inactive
same,Potency,[4],inactive
O=C1c2cccc(O)c2C(=O)c2c(O)cccc21,Potency,[1],inactive
same,Potency,[2],inactive
same,Potency,[3],inactive
same,Potency,[4],inactive
CCOCC(O)COc1ccc(NC(=O)CC[S+](C)C)cc1 (stereo not given),Potency,[1],inactive
same,Potency,[2],inactive
same,Potency,[3],inactive
same,Potency,[4],inactive
Nc1cc([N+](=O)[O-])ccc1O,Potency,[1],inactive
same,Potency,[2],inactive
same,Potency,[3],inactive
same,Potency,[4],inactive
C/C=C/c1ccc(OC)cc1,Potency,[1],inactive
same,Potency,[2],inactive
same,Potency,[3],inactive
same,Potency,[4],inactive
Cc1cc(C(=C2C=CC(=Nc3ccc(S(=O)(=O)O)cc3S(=O)(=O)O)C=C2)c2ccc(Nc3ccc(S(=O)(=O)O)cc3)cc2)ccc1N,Potency,[1],inactive
same,Potency,[2],inactive
same,Potency,[3],inactive
same,Potency,[4],inactive
NC(=O)NC(=O)Cc1ccccc1,Potency,[1],inactive
same,Potency,[2],inactive
same,Potency,[3],inactive
same,Potency,[4],inactive
CC(COC(C)(C)C)OCCCO (stereo not given),Potency,[1],inactive
same,Potency,[2],inactive
same,Potency,[3],inactive
same,Potency,[4],inactive
CCOC(=O)CC(C(C)=O)C(C)=O,Potency,[1],inactive
same,Potency,[2],inactive
same,Potency,[3],inactive
same,Potency,[4],inactive
CCc1cccc(CC)c1,Potency,[1],inactive
same,Potency,[2],inactive
same,Potency,[3],inactive
same,Potency,[4],inactive
CC[C@@]1(O)C(=O)OCc2c1cc1n(c2=O)Cc2cc3c(CN(C)C)c(O)ccc3nc2-1,Potency,[1],inactive
same,Potency,[2],inactive
same,Potency,[3],inactive
same,Potency,[4],inactive
C=CCSSCCC,Potency,[1],inactive
same,Potency,[2],inactive
same,Potency,[3],inactive
same,Potency,[4],inactive
O=S(c1cc(Cl)cc(Cl)c1O)c1cc(Cl)cc(Cl)c1O,Potency,[1],inactive
same,Potency,[2],inactive
same,Potency,[3],inactive
same,Potency,[4],inactive
O=C(O)P(=O)(O)O,Potency,[1],inactive
same,Potency,[2],inactive
same,Potency,[3],inactive
same,Potency,[4],inactive
CC(=O)CC(=O)Nc1ccccc1C,Potency,[1],inactive
same,Potency,[2],inactive
same,Potency,[3],inactive
same,Potency,[4],inactive
CC[C@]1(O)C[C@H]2CN(CCc3c([nH]c4ccccc34)[C@@](C(=O)OC)(c3cc4c(cc3OC)N(C=O)[C@H]3[C@@](O)(C(=O)OC)[C@H](OC(C)=O)[C@]5(CC)C=CCN6CC[C@]43[C@@H]65)C2)C1,Potency,[1],inactive
same,Potency,[2],inactive
same,Potency,[3],inactive
same,Potency,[4],inactive
Cn1c(=O)c2[nH]c(Br)nc2n(C)c1=O,Potency,[1],inactive
same,Potency,[2],inactive
same,Potency,[3],inactive
same,Potency,[4],inactive
Cc1nc2sccn2c(=O)c1CCN1CCC(=C(c2ccc(F)cc2)c2ccc(F)cc2)CC1,Potency,[1],30.9 µM (active)
same,Potency,[2],38.9 µM (active)
same,Potency,[3],15.5 µM (active)
same,Potency,[4],inactive
CC(=O)Oc1ccccc1C(=O)O,Potency,[1],inactive
same,Potency,[2],inactive
same,Potency,[3],inactive
same,Potency,[4],inactive
O=C1c2ccccc2C(=O)c2cc(O)ccc21,Potency,[1],inactive
same,Potency,[2],inactive
same,Potency,[3],inactive
same,Potency,[4],inactive
C[CH2][Ge]([Cl])([CH2]C)[CH2]C,Potency,[1],inactive
same,Potency,[2],inactive
same,Potency,[3],inactive
same,Potency,[4],inactive
CCO[Si](CCCCl)(OCC)OCC,Potency,[1],inactive
same,Potency,[2],inactive
same,Potency,[3],inactive
same,Potency,[4],inactive
CCOC(=O)Oc1ccc(CCNC(=O)[C@H](CCSC)NC(C)=O)cc1OC(=O)OCC,Potency,[1],inactive
same,Potency,[2],inactive
same,Potency,[3],inactive
same,Potency,[4],inactive
